Hits are enriched below; roughly 5.1% of the tested compounds scored in any of these assays.
Tau ThT inhib – tau fibrillization inhibition (ThT binding); P10636; recombinant tau K18 P301L, heparin-induced fibrillization, ThT fluorescence; Potency, µM (titrated, usually from 57.4 µM), for inactives: top-dose activity, negative = inhibition, most hits filed as inhibitors; hit rate 2.1% among 270,000; note: potency is the fitted concentration of half-maximal effect; nearly all actives have a fitted effect of over 55% in size
Target sequence (P10636 561-689 P618L limits assumed): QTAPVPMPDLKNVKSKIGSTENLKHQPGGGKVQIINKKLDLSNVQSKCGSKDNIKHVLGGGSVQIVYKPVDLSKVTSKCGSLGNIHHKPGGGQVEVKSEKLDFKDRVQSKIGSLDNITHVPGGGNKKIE
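Heparin-induced (20 uM) aggregation of recombinant human K18 P301L tau, 15 uM unlabeled with 0.24 uM labeled, pH 7 acetate buffer, 6 hr at 37 C with compound. Fibrils quantified by 30 uM ThT fluorescence after 1 hr ambient incubation.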
PNC inhibitor – perinucleolar compartment assembly inhibition; PC3M PTB-GFP, PNC prevalence imaging, 16 h; hits give low values; activity change (PNC), negative = inhibition, % at 10 µM; hit rate 3.1% among 140,000;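 active = readout at or below -70, meaning at least 70% loss of cells showing the perinucleolar compartment, a nuclear body marking cancer cells; inconclusive = readout between -30 and a set limit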;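 note: plate controls were DMSO wells for no effect and camptothecin positive control wells for full effect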
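PC3M cells stably expressing PTB-GFP, 750–1000 cells/well, treated 16 h at 37 °C with compound (23 nl of library stock), in duplicate. After paraformaldehyde fixation and Hoechst stain, imaged at 20x; PNC prevalence scored by image analysis.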
Tau fibril FP – inhibitors of human tau fibril formation; AID 1468; K18 P301L tau heparin fibrillization, Alexa594 FP, 6 h; hit rate 0.39% among 280,000; Potency, µM (series often up to 57.7 µM), inactives show top-dose activity, negative = inhibition, actives largely listed as inhibitors; note: potency is the fitted concentration of half-maximal effect; nearly all actives have a fitted effect of over 55% in size
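K18 P301L tau (15 uM unlabeled/0.24 uM Alexa 594-labeled, final) + compound + heparin 20 uM final; 100 mM NaOAc pH 7; 6 hr 37 C; ThT 30 uM final added, 1 hr RT; FP ex 555/em 632 nm.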
NPSR antagonist – antagonists of human neuropeptide S receptor cAMP signaling; Q6W5P4; CHO-NPSR cells, cAMP TR-FRET, antagonist mode; Potency, µM (top dose mostly 38.3 µM), for the others: top-dose activity change, negative = inhibition, actives largely listed as inhibitors; hit rate 1% among 220,000; AID 1461; note: potency is the fitted concentration of half-maximal effect; nearly all actives have a fitted effect of over 50% in size
Target sequence (Q6W5P4 whole entry, looked up): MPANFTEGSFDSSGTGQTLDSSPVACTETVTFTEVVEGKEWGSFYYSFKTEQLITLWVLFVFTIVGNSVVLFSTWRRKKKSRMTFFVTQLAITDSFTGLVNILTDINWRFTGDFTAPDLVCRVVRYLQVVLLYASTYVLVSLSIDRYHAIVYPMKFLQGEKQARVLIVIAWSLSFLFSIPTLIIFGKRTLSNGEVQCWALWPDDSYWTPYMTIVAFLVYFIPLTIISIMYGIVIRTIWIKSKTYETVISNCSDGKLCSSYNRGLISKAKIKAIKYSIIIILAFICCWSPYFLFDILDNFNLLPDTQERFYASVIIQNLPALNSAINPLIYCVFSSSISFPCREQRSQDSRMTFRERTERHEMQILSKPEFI
Tau fluor counter – counter-screen for tau fibril formation inhibitors | Potency, µM (titrated, usually from 57.7 µM), without a hit: top-dose activity change, negative = decrease | tau K18 P301L (four-repeat tau fragment) Alexa594 fluorescence, heparin fibrillization | hit rate 0.93% among 280,000 | AID 1463; note: potency is the fitted concentration of half-maximal effect; nearly all actives have a fitted effect of over 55% in size
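Human K18 P301L tau (15 uM unlabeled plus 0.24 uM Alexa 594-labeled, final) in 100 mM sodium acetate pH 7 was mixed with compound and 20 uM heparin and incubated 6 hr at 37 C.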
JMJD2E inh – blocks human JMJD2E demethylase activity; Potency, µM (titrated, usually from 57.1 µM), without a hit: top-dose activity change, negative = inhibition, actives largely listed as inhibitors; JMJD2E catalytic domain, FDH-coupled NADH fluorescence (FDH is formaldehyde dehydrogenase); AID 2147; B2RXH2; hit rate 1.6% among 230,000; active = well fitted inhibition curve with a large enough effect, not every such curve was filed as active; inconclusive = small, poorly fitted or top-dose-only effect, or another doubt; inactive = no such curve, though single readings can be large or run the other way;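 note: potency is the fitted concentration of half-maximal effect; 0% = wells with enzyme and -100% = buffer wells without enzyme; nearly all actives have a fitted effect of over 50% in size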
Numbers without * were called inactive; ? = inconclusive; . = no result given; [ ] = another dose, or the depositor's remark. Unless noted, calls come from the whole dose curve; as a rule, active = well fitted curve in the direction sought with a large enough effect; inconclusive = small, poorly fitted or top-dose-only effect, or another doubt; inactive = no such curve, though single readings can be large; an effect the other way counts as inactive or inconclusive. Unless noted, % is set by controls: 0 for no effect and ±100 for the full control effect.

SMILES | Tau ThT inhib | PNC inhibitor | Tau fibril FP | NPSR antagonist | Tau fluor counter | JMJD2E inh
COC(=O)C(C(=O)Nc1ccc(OC)cc1)C1CCCCCC1 (centres undefined) | 3% | -81* | -3% | -11%[46.1 µM] | -4% | 5%
O=C1CC(N2CCCCC2)C(=O)N1c1ccccc1 (centres undefined) | -7% | -100* | 1% | 6%[46.1 µM] | 1% | 9%
Cc1ccc(NC(=O)c2sc3nc(-c4ccc(F)cc4)ccc3c2N)cc1F | ? | . | -3% | . | ? | .
N=c1n(CCO)c2ccccc2n1Cc1ccccc1F | -2% | . | -4% | . | -3% | .
COc1ccc(NC(=O)CCN2CCN(CCO)CC2)c(OC)c1 | 0% | . | 2% | . | 2% | .
Cc1ccc(C(=O)CSc2nc(-c3ccccc3)ccc2C#N)cc1 | ? | -4 | -3% | -31% | ? | -6%
COc1ccc(/C=C2\CCCC(C(=O)C(F)(F)F)=C2O)cc1OC | 16µM* | . | ? | -25% | -17% | 25µM*
CCc1ccc(-c2nc(CN3CCC(C(=O)NCc4ccccc4OC)CC3)c(C)o2)cc1 | ? | -98* | -2% | -12%[46.1 µM] | -7% | -6%
CCCc1noc2c1/C(=N\O)CC(CC(C)SCC)C2 (centres undefined) | -16% | ? | -8% | -20%[46.1 µM] | -21% | 0%
Cc1ccc(CNC(=O)CSc2nc3c(sc4ccccc43)c(=O)n2CCCOC(C)C)cc1 | 1% | . | -14% | . | -7% | .
COc1ccc(N2CCN(S(=O)(=O)c3ccc(F)c(C(=O)Nc4ccccc4Cl)c3)CC2)cc1 | 5% | . | 12% | . | -9% | .
C/C(=N\OCc1nc2ccccc2c(=O)n1/N=C/c1cc([N+](=O)[O-])ccc1O)c1ccccc1 | . | . | -5% | -24% | 14µM*[quencher] | ?
CCOC(=O)N1CCC(NC(=O)CCN2C(=O)C3C4C=CC(C4)C3C2=O)CC1 (centres undefined) | 1% | -101* | 8% | -2%[46.1 µM] | 9% | -4%
CN1C(=O)/C(=C2\SC(N3CCCCCC3)=NC2=O)c2ccccc21 | 13µM* | -15 | 11% | ? | ? | 1%
CC(C)(C)NC(=O)c1ccc2nc(CCc3ccccc3)oc2c1 | ? | . | 2% | . | -6% | .
CSc1ccc(C2C(C#N)=C(N)Oc3c2ccc(=O)c2c(C)oc(C)c32)cc1 (centres undefined) | 25µM* | 3 | ? | -26%[46.1 µM] | ? | ?
Cc1cccn2c(=O)c3cc(C#N)c(=O)n(-c4nnc(SCc5ccc(F)cc5)s4)c3nc12 | 6% | . | 2% | . | -16% | .
CCOC(=O)c1ccccc1NC(=O)c1sc2ncn(Cc3cccc(F)c3)c(=O)c2c1C | -4% | . | -19% | . | -17% | .
COc1ccc(CN(C(=O)c2cnccn2)C(C(=O)Nc2ccc(F)cc2)c2ccccc2)cc1 (centres undefined) | -4% | -95* | -6% | -15%[46.1 µM] | -15% | 6%
COc1ccc(NC(=O)c2ccco2)cc1NC(=O)c1cc(OC)c(OC)c(OC)c1 | -10% | . | -12% | . | -19% | .
CCC(CC)c1nn2c(=O)cc(COc3ccc(NC(=O)c4ccccc4Cl)cc3)nc2s1 | ? | . | -5% | . | -11% | .
COc1cc(/C=C(\C#N)c2nc3ccc(C)cc3[nH]2)cc([N+](=O)[O-])c1O | 2µM* | . | -1% | -46% | 8.9µM*[quencher] | 0%
COc1ccc(Cl)cc1Nc1nc(-c2sc(NC(=O)CC(C)C)nc2C)cs1 | ? | ? | 9% | -4%[46.1 µM] | ? | ?
CC1CCC(C(=O)NC(C(=O)OCC(=O)c2ccccc2)C(C)C)CC1 (centres undefined) | -9% | . | -7% | . | -25% | .
CCOc1ccccc1NC(=O)C1CCN(S(=O)(=O)c2ccc3[nH]c4c(c3c2)CCCCC4)CC1 | 9% | . | 5% | . | ? | .
Cc1c(C(N)=O)nnn1-c1ccc(Br)cc1 | 2% | . | 11% | . | -19% | .
COc1cccc(CNC(=O)CCc2c(C)nc3c(c(C)nn3-c3ccc(C)c(C)c3)c2C)c1 | 4% | . | -2% | . | ? | .
O=C(Nc1nc(-c2ccccn2)cs1)c1ccc([N+](=O)[O-])o1 | 13µM* | . | ? | 59% | ? | ?
CC(C)C(=O)OCC(=O)Nc1ccc(N=Nc2ccccc2)cc1 | 7.9µM* | -28 | ? | -11% | ? | -1%
